Measured values from PubChem BioAssay AID686978 (National Center for Advancing Translational Sciences (NCATS), 2013).
Several values for one entry are separate records, joined by “and”; a condition that tells them apart may be missing. Identical values can stand only once. Among all 420,000 compounds or so, about 64,000 (15%) were called active. Inconclusive results (about 27%) are left out. Calls follow the shape of the dose curve; as a rule, active = well fitted inhibition curve with a large enough effect; inconclusive = small, poorly fitted or top-dose-only effect; inactive = flat fitted curve, though single readings scatter. These entries were drawn from the full list. Where a call stands in place of a potency, no number is given.

Assay: qHTS for Inhibitors of human tyrosyl-DNA phosphodiesterase 1 (TDP1): qHTS in cells in absence of CPT; also: nearly all actives have a fitted effect of over 55% in size
Conditions: DT40 Tdp1-/- hTDP1 cells, no CPT, ATP luminescence, 48 h; activity change, negative = growth inhibition: at 46.2 µM (top of the series)
In short: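 A cellular qHTS used chicken DT40 cells lacking endogenous Tdp1 but carrying stably transfected human TDP1. Compounds were applied without camptothecin, and cell growth kinetics were judged by ATP-dependent luminescence after ≥48 hr.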
Potency is read from the fitted curve at half-maximal effect.

SMILES	Potency	activity change, negative = growth inhibition
COc1ccc(S(=O)(=O)NCCc2cc3ccc(C)c(C)c3[nH]c2=O)cc1	8.2 µM (active) and 23.1 µM (active)	–
CC(C)(C)CN1CCNC(=O)C1CC(=O)NC1Cc2ccccc2C1 (centres undefined)	inactive	–
Cc1cc(C(F)(F)F)c(C#N)c(SCC(=O)NC2CC2)n1	inactive	–
CCC(Oc1ccccc1C)C(=O)Nc1ccc(S(=O)(=O)Nc2cc(C)on2)cc1 (centres undefined)	inactive	–
C=CCOc1ccc(/C=N/n2cncn2)cc1OC	inactive	–
COc1ccc(CCNC(=O)C2CCN(c3nn4c(=O)cc(C)nc4s3)CC2)cc1OC	inactive	–
Cc1nn(-c2ccccc2)c(C)c1C(=O)OCC(=O)NC(=O)NC1CCCCC1	29.1 µM (active)	–
COc1cc(C2CC(=O)c3cnc(NC(C)=O)nc3C2)cc(OC)c1OC (centres undefined)	inactive	–
COc1ccc(-c2c3c(=O)n(C)c(=O)n(C)c3c3c(C)nc4ccccc4n23)cc1	20.6 µM (active)	–
CCC(C)(C)n1nnnc1C(c1ccc(OC)c(OC)c1)N1CCN(C(=O)c2ccco2)CC1 (centres undefined)	inactive	–
CCCCCc1c(-c2ccc(OC)c(OC)c2)ncn1CCc1ccccc1OC	2.59 µM (active)	–
Cc1cccc(CSc2ccc(-c3cccs3)nn2)c1	inactive	–
COc1ccccc1N1CCC(N2CCN(CC(C)(C)C)C(CCO)C2)CC1 (centres undefined)	inactive	–
CC=CCn1c(SCCCc2ccccc2)nc2c1c(=O)[nH]c(=O)n2C	20.6 µM (active)	–
O=C(Nc1ccccc1Cl)c1ccccc1S(=O)(=O)c1ccccc1[N+](=O)[O-]	inactive	–
COc1ccc(C(=O)OCC(=O)NCC2CCCCC2)cc1S(=O)(=O)N1CCCc2ccccc21	inactive	–
COc1ccc(CNC(=O)[C@@H]2CC=C[C@@H]3CCN(C4CC4)C(=O)[C@@H]32)cc1	inactive	–
NC(=O)C1(Nc2ccc(-c3ccccc3)cc2)CCCC1	inactive	–
O=C(CC1CCCCC1)NCc1ccco1	inactive	–
COc1cc(/C=N\NC(=O)C2C(=O)NCC2c2ccccc2)cc(OC)c1O (centres undefined)	inactive	–
CC(Oc1ccc(Cl)cc1Cl)C(=O)/C=C/N(C)C (centres undefined)	inactive	–
CC1(C)CC(=O)c2sc(N)nc2C1	inactive	–

SMILES	Potency	activity change, negative = growth inhibition
COc1ccc(NC(=O)CN(C)C(=O)/C=C/c2cn(Cc3ccccc3)nc2-c2cccnc2)cc1	inactive	–
O=C1CSC(=O)N1CCOCCN1C(=O)CSC1=O	inactive	–
COc1ccccc1N1CCN(c2nc(C)cc(=O)[nH]2)CC1	inactive	–
O=C(Nc1cccc(C(=O)O)c1)/C(=C\c1ccccc1)NC(=O)c1ccc(Br)o1	inactive	–
O=c1c(-c2ccc(F)cc2)nc2cncnc2n1-c1ccccc1	inactive	–
Fc1ccc2[nH]c3c(N4CCSCC4)ncnc3c2c1	9.2 µM (active)	–
N[C@@H](Cc1ccccc1)C(=O)N1CCC(C(=O)NCC(=O)Nc2ccc(F)cc2)CC1	inactive	–
CC(=O)N(CN1C(=O)C2C3C=CC(C3)C2C1=O)c1cccc(Cl)c1 (centres undefined)	inactive	–
COc1ccc(C(=O)O)cc1S(=O)(=O)NCc1cccnc1	inactive	–
CC[C@]1(C(=O)OC)[C@H]2C(=O)N(C)C(=O)[C@H]2[C@H]2CN(C)C(=NCc3ccccc3)N21	inactive	–
CSCCC(NS(=O)(=O)c1ccc(C)cc1)C(=O)N1CCCC1 (centres undefined)	inactive	–
Cc1ccc(NC(=O)CSc2nnc(CNC(=O)c3ccccc3F)o2)cc1Cl	inactive	–
Cc1ccccc1N1CC(c2nc3ccccc3[nH]2)CC1=O (centres undefined)	inactive	–
Cc1[nH]n(C(N)=S)c(=O)c1N=Nc1ccc(Cl)cc1Cl	inactive	–
CC(C(=O)O)n1cnc2sc3c(c2c1=O)CCCC3 (centres undefined)	inactive	–
CCc1c(C)sc(NC(=O)/C=C/c2ccc3c(c2)OCO3)c1C(=O)OC	inactive	–
N=c1n(Cc2ccc(Cl)cc2)c2ccccc2n1CC(O)c1ccco1 (centres undefined)	5.8 µM (active)	–
COc1ccc(/C=C2\NC(=O)[C@@H]3Cc4ccccc4CN3C2=O)cc1	–	-8.4% [at 9.04 µM] (inactive)
CCOc1ccc(NC(=O)CN(C)C(=O)CCSc2ccc(F)cc2)cc1OCC	inactive	–
COC(=O)c1ccc(C2C(Oc3ccccc3C)C(=O)N2CCc2ccc(OC)c(OC)c2)cc1 (centres undefined)	14.6 µM (active)	–
Cc1ccc(S(=O)(=O)c2cn(Cc3ccccc3)c3cc(N4CCCC4)c(F)cc3c2=O)c(C)c1	9.2 µM (active)	–
Cc1nc2ccccc2c(=O)n1NC(=O)c1ccc(Cl)c([N+](=O)[O-])c1	inactive	–

SMILES	Potency	activity change, negative = growth inhibition
Brc1ccc(-c2nn[nH]n2)cc1	inactive	–
C=CCn1c(N)c(S(=O)(=O)c2cccs2)c2nc3ccccc3nc21	inactive	–
CC(C)(C)N(Cc1ccccc1)C(=O)c1ccncc1	inactive	–
Cc1ccc(S(=O)(=O)Nc2nc(N)n(-c3ccccc3)n2)cc1	inactive	–
COc1ccc(S(=O)(=O)N(C)C[C@H]2Oc3c(NC(=O)Nc4ccc5c(c4)OCO5)cccc3C(=O)N([C@H](C)CO)C[C@@H]2C)cc1	20.6 µM (active)	–
Cc1ccc(C(=O)Oc2ccc(C(=S)N3CCOCC3)cc2)cc1	inactive	–
CCCNC(=O)C1(C)CCN(C(=O)c2cc(F)ccc2C)C1 (centres undefined)	inactive	–
O=C(NCCc1ccc(Cl)cc1)C1CC(=O)N(C2CCCCC2)C1 (centres undefined)	inactive	–
O=C(CN(C(=O)c1csnn1)c1ccc(Br)cc1)NC1CCCC1	inactive	–
CCc1cccc(C)c1N(C(=O)Cn1c(CO)nc2ccccc21)C(C)COC (centres undefined)	inactive	–
CC(C)[C@H]1CC[C@@H](C)C[C@H]1O	inactive	–
COC(=O)c1ccc(S(=O)(=O)N2CCC(c3nc4ccccc4o3)CC2)cc1	inactive	–
CCCCCc1c(Cc2ccccc2)ncn1CCc1ccccc1OC	2.59 µM (active)	–
CSc1cccc(NC(=S)N(Cc2ccccc2)Cc2ccccn2)c1	20.6 µM (active)	–
Cn1c(=O)oc2cc(S(=O)(=O)CCC(=O)NCCc3ccc(Cl)cc3)ccc21	inactive	–
Cc1cccc(N2CCN(C(=O)c3ccc4c(c3)CCN4S(=O)(=O)c3ccccc3)CC2)c1C	6.51 µM (active)	–
O=C(Nc1c(Cl)cccc1Cl)C1CCC1	inactive	–
O=C(O)c1ccc(-n2nc(-c3ccccc3)c3ccccc3c2=O)cc1	inactive	–
Nc1nc2c(ncn2[C@@H]2O[C@H](CNCc3ccc(OCCCN4CCOCC4)cc3)[C@@H](O)[C@H]2O)c(=O)[nH]1	inactive	–
CC(=O)NC(Cc1ccc(F)c(F)c1)C(=O)NC1CCN(C(=O)c2ccc(C)cc2)CC1 (centres undefined)	inactive	–
C/C(=N/OC(=O)c1c(-c2c(F)cccc2Cl)noc1C)c1cnccn1	inactive	–
C=CCNC(=O)c1csc(-c2ccccc2)n1	inactive	–

SMILES	Potency	activity change, negative = growth inhibition
O=P(O)(CP(=O)(c1ccccc1)c1ccccc1)c1ccccc1	inactive	–
Cc1ccccc1NC(=O)c1ccccc1NS(=O)(=O)c1cccc2cccnc12	inactive	–
COc1ccc(C(c2nnnn2C2CCCC2)N2CCN(C/C=C/c3ccccc3)CC2)cc1 (centres undefined)	16.4 µM (active)	–
C#CCSc1nnc(-c2sc3ccccc3c2Cl)o1	inactive	–
COC(=O)[C@H]1Cc2cnoc2C[C@]1(C)C(=O)O	inactive	–
CC(C)C(=O)Nc1ccc2oc(=O)ccc2c1	inactive	–
CCCCC(CC)C(=O)Nc1ccc(Cl)cn1 (centres undefined)	inactive	–
CC1CN(CC(=O)NC(C)c2ccccc2)CC(C)O1 (centres undefined)	inactive	–
COc1ccc(Cl)cc1NC(=O)CNc1ccccc1F	inactive	–
CCCCn1nnnc1NCc1cc(OC)c(OC)c(OC)c1	inactive	–
NS(=O)(=O)c1ccc(NC(=O)/C=C/c2ccccc2Cl)cc1	inactive	–
COc1ccc(CCNC(=O)COC(=O)Cc2cc(OC)c(OC)c(OC)c2)cc1	inactive	–
Cc1cccc2cc(CN(Cc3ccc4c(c3)OCO4)Cc3nnnn3C3CCCC3)c(=O)[nH]c12	16.4 µM (active)	–
Cc1noc(C)c1C(=O)OCC(=O)N1CCN(S(=O)(=O)c2ccc3ccccc3c2)CC1	inactive	–
Cc1cnc(C)c(-c2cc(F)c3c(c2)CC(CNC(=O)c2cccc(Cn4cccn4)c2)O3)n1 (centres undefined)	inactive	–
COc1ccc(CCNC(=O)COC(=O)Cc2cccc(F)c2)cc1	inactive	–
COc1ccccc1C(=O)NC(CCSC)C(=O)NNC(=O)c1csc(N2CCOCC2)n1 (centres undefined)	inactive	–
CS(=O)(=O)Nc1cccc(C2=NN(S(=O)(=O)c3ccccc3)C(c3cccs3)C2)c1 (centres undefined)	inactive	–
COc1cc([N+](=O)[O-])cc([N+](=O)[O-])c1NC(=O)N1CCOCC1	inactive	–
CN(Cc1ccc(CNC[C@H]2O[C@@H](n3cnc4c(N)ncnc43)[C@H](O)[C@@H]2O)o1)S(C)(=O)=O	inactive	–
O=C(Nc1ccc2c(c1)OCO2)c1cc(-c2cccc(Cl)c2)on1	inactive	–
O=C(O)c1cc([N+](=O)[O-])c(Nc2cccc3ccccc23)c([N+](=O)[O-])c1	inactive	–

SMILES	Potency	activity change, negative = growth inhibition
COc1ccc(N2CCN(C(=O)Cn3cnc4sc(C)c(S(=O)(=O)N5CCOCC5)c4c3=O)CC2)cc1	18.4 µM (active)	–
Cc1nonc1C(=O)N/N=C/c1ccc(O)cc1	inactive	–
CC1C(=O)Nc2ccccc2N1C(=O)c1c(F)cccc1F (centres undefined)	inactive	–
O=C(Cn1c(=O)sc2ccccc21)Nc1nc2c(s1)CCCC2	inactive	–
COCCn1c(C)cc(C(=O)CSc2ncnc3sc4c(c23)CCC4)c1C	inactive	–
Cc1nc2ccc(NC(=O)C3CCCCC3)cc2s1	inactive	–
O=C(CSc1cccc[n+]1[O-])c1ccc(Cl)cc1	5.17 µM (active)	–
C[C@@H]1CN([C@H](C)CO)S(=O)(=O)c2ccc(C#C[C@@H](C)O)cc2O[C@@H]1CN(C)Cc1ccc(-c2ccccc2)cc1	6.51 µM (active)	–
O=S(=O)(c1ccccc1)c1nc(-c2ccc(Cl)cc2Cl)oc1N1CCCCC1	13 µM (active)	–
O=C(NCCc1ccccc1)C1CC1	inactive	–
O=C(O)CC/C(=C\c1cc2c(cc1Br)OCO2)c1nc2ccccc2s1	inactive	–
CCOC(=O)c1ccc(NC(=S)N2CCCC2)cc1	inactive	–
CC[C@]12c3[nH]c4cc(CCC(=O)N(C)C)ccc4c3CCN1C(=O)[C@@H](CC(=O)NCCCN(C)C)C[C@@H]2C(=O)N1CCN(C(=O)c2ccco2)CC1	inactive	–
CC(=O)c1ccc(NC(=O)c2cc(-c3cccs3)on2)cc1	inactive	–
O=C(CCSCc1ccccc1F)N1CCN(c2ccc(Cl)cc2)CC1	18.4 µM (active)	–
CC(=O)NS(=O)(=O)c1ccc(N/C(N)=N/c2nc(C)cc(C)n2)cc1	inactive	–
COC(=O)CSc1nc2ccccc2c(=O)n1Cc1ccccc1	inactive	–
Cc1cc(C)n(C(=O)CCNC(=O)c2ccccc2Cl)n1	inactive	–
COc1ccc(F)cc1S(=O)(=O)N1CCCCC1	inactive	–
CCn1c(SCc2cccc(C(=O)O)c2)nnc1-c1ccc(Cl)cc1	inactive	–
O=C(NN=Cc1ccccc1O)NN=Cc1ccccc1O	5.8 µM (active)	–
